According to the supplement of paper PMC10849652:
Of roughly 7,900 targets only a part is listed; those with a hit were picked by preference. About 0.6% of all pairs of compound and target were hits.

Columns and labels:
Test in all cases: log2 fold change, soluble protein after heating vs DMSO (PISA); higher = thermal stabilisation; K562 cells, 10 uM, 30 min; active = over 0.2 and 3.5 SD of the protein, either way, in both replicates (recomputed)
[1] = compound: COC1=CC=C(C=C1)CN2C=CC3=C2C=C(C=C3)C(=O)NO
Outline: (§1)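 Soluble protein was defined as the supernatant after 21,000xg for 90 min. It came from K562 cells at 2×10^6 cells/mL given 10 μM compound for 30 min, heated in aliquots for 3 min across 48°C-58°C, pooled, and extracted in PBS with 0.5% NP-40 at 4°C, and was quantified by TMTpro 16plex LC-MS/MS with equalised channel sums. Thermal stability against control samples, from duplicates, is reported as log2 fold change.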

filanesib = compound: CON(C)C(=O)N1N=C(c2cc(F)ccc2F)S[C@@]1(CCCN)c1ccccc1 [filanesib]
Outline: as §1

zotarolimus = compound: CO[C@H]1C[C@@H]2CC[C@@H](C)[C@@](O)(O2)C(=O)C(=O)N2CCCC[C@H]2C(=O)O[C@H]([C@H](C)C[C@@H]2CC[C@H](n3cnnn3)[C@H](OC)C2)CC(=O)[C@H](C)/C=C(\C)[C@@H](O)[C@@H](OC)C(=O)[C@H](C)C[C@H](C)/C=C/C=C/C=C/1C [zotarolimus]
Outline: as §1

idasanutlin = compound: COc1cc(C(=O)O)ccc1NC(=O)[C@@H]1N[C@@H](CC(C)(C)C)[C@](C#N)(c2ccc(Cl)cc2F)[C@H]1c1cccc(Cl)c1F [idasanutlin]
Outline: as §1

[2] = compound: COc1cc2nc(-c3cc(F)ccc3O)nc(N[C@@H]3CNC[C@H]3C(C)(C)O)c2cc1OC
Outline: as §1

gefitinib = compound: COc1cc2ncnc(Nc3ccc(F)c(Cl)c3)c2cc1OCCCN1CCOCC1 [gefitinib]
Outline: as §1

lapatinib = compound: CS(=O)(=O)CCNCc1ccc(-c2ccc3ncnc(Nc4ccc(OCc5cccc(F)c5)c(Cl)c4)c3c2)o1 [lapatinib]
Outline: as §1

pictilisib = compound: CS(=O)(=O)N1CCN(Cc2cc3nc(-c4cccc5[nH]ncc45)nc(N4CCOCC4)c3s2)CC1 [pictilisib]
Outline: as §1

[3] = compound: CS(=O)(=O)c1ccc(-c2cnc(N)c(C(=O)Nc3ccccc3)n2)cc1
Outline: as §1

crizotinib = compound: C[C@@H](Oc1cc(-c2cnn(C3CCNCC3)c2)cnc1N)c1c(Cl)ccc(F)c1Cl [crizotinib]
Outline: as §1

[4] = compound: C[C@@H]1COCCN1C2=NC(=NC(=C2)C3(CC3)S(=O)(=O)C)C4=C5C=CNC5=CC=C4
Outline: as §1

[5] = compound: C[C@H](C1=CC=C(C=C1)C(=O)NC2=C3C=CNC3=NC=C2)N
Outline: as §1

duvelisib = compound: C[C@H](Nc1ncnc2nc[nH]c12)c1cc2cccc(Cl)c2c(=O)n1-c1ccccc1 [duvelisib]
Outline: as §1

gandotinib = compound: Cc1cc(Nc2cc(CN3CCOCC3)c3nc(C)c(Cc4ccc(Cl)cc4F)n3n2)n[nH]1 [gandotinib]
Outline: as §1

[6] = compound: Cc1cc(SCc2sc(-c3ccc(C(F)(F)F)cc3)nc2C)ccc1OCC(=O)O
Outline: as §1

doramapimod = compound: Cc1ccc(-n2nc(C(C)(C)C)cc2NC(=O)Nc2ccc(OCCN3CCOCC3)c3ccccc23)cc1 [doramapimod]
Outline: as §1

alisertib = compound: COc1cc(Nc2ncc3c(n2)-c2ccc(Cl)cc2C(c2c(F)cccc2OC)=NC3)ccc1C(=O)O [alisertib]
Outline: as §1

[7] = compound: COc1cccc2cc(-c3nc([C@H]4CC[C@H](C(=O)O)CC4)n4ncnc(N)c34)[nH]c12
Outline: as §1

tozasertib = compound: Cc1cc(Nc2cc(N3CCN(C)CC3)nc(Sc3ccc(NC(=O)C4CC4)cc3)n2)n[nH]1 [tozasertib]
Outline: as §1

ispinesib = compound: Cc1ccc(C(=O)N(CCCN)[C@@H](c2nc3cc(Cl)ccc3c(=O)n2Cc2ccccc2)C(C)C)cc1 [ispinesib]
Outline: as §1

Measured: log2 fold change

ELAC1 (UniProt Q9H777)
inactive: [1] 0.022 | filanesib 0.083 | zotarolimus -0.06 | idasanutlin 0.122 | [2] 0.06 | gefitinib 0.112 | lapatinib -0.009 | pictilisib 0.049 | [3] -0.045 | crizotinib 0.011 | [4] -0.13 | [5] -0.137 | duvelisib 0.062 | gandotinib -0.021 | [6] 0.004 | doramapimod 0.007

EEF1A1 (UniProt P68104)
Chain of UniProt P68104 (P68104 whole entry, looked up): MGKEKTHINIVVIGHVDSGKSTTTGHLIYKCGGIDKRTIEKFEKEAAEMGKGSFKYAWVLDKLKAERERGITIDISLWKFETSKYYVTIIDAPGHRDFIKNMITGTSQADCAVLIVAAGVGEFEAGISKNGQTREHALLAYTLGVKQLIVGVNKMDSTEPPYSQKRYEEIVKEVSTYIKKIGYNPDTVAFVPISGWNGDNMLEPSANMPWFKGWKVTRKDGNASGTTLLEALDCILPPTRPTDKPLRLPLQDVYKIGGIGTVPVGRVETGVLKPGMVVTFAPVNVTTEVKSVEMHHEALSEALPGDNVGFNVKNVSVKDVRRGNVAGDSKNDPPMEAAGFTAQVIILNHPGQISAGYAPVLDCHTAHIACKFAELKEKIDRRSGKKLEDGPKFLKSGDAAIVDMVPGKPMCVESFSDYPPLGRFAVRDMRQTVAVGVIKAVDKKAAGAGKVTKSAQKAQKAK
inactive: [1] 0.081 | filanesib -0.119 | zotarolimus 0.182 | idasanutlin -0.086 | alisertib -0.347 | [2] -0.216 | gefitinib -0.029 | [7] -0.034 | lapatinib 0.1 | [3] 0.081 | crizotinib 0.001 | [4] -0.022 | [5] -0.474 | duvelisib -0.048 | tozasertib -0.139 | [6] -0.004 | doramapimod -0.062 | ispinesib 0.115

DSN1 (UniProt Q9H410)
inactive: [1] 0.032 | filanesib 0.048 | zotarolimus 0.114 | idasanutlin -0.013 | alisertib 0.018 | [2] -0.017 | gefitinib 0.113 | [7] -0.23 | lapatinib -0.028 | [3] -0.015 | crizotinib -0.016 | [4] 0.086 | [5] -0.05 | duvelisib 0.098 | tozasertib 0.026 | [6] -0.07 | doramapimod 0.007 | ispinesib 0.055

FAM241A (UniProt Q8N8J7)
active: filanesib -0.828
inactive: [1] 0.226 | zotarolimus -0.045 | idasanutlin 0.018 | alisertib -0.038 | [2] 0.042 | gefitinib 0.044 | [7] -0.006 | lapatinib -0.038 | pictilisib 0 | [3] -0.235 | crizotinib 0.117 | [5] -0.007 | duvelisib -0.016 | gandotinib -0.077 | tozasertib -0.027 | [6] -0.034 | doramapimod -0.018 | ispinesib -0.069

FAM50A (UniProt Q14320)
inactive: [1] -0.019 | filanesib -0.008 | zotarolimus 0.026 | idasanutlin -0.025 | alisertib -0.003 | [2] -0.026 | gefitinib 0.039 | [7] -0.025 | lapatinib 0.022 | pictilisib 0.056 | [3] 0.009 | crizotinib 0.129 | [4] 0.026 | [5] -0.06 | duvelisib -0.03 | gandotinib 0.147 | tozasertib 0.089 | [6] 0.092 | doramapimod -0.061 | ispinesib 0.095

DOCK8 (UniProt Q8NF50)
inactive: [1] 0.475 | filanesib 0.464 | zotarolimus 0.083 | idasanutlin 0.217 | alisertib -0.029 | gefitinib 0.006 | [7] -0.428 | pictilisib -0.337 | [3] 0.216 | crizotinib -0.011 | [4] -0.075 | duvelisib 0.038 | gandotinib 0.146 | tozasertib -0.119 | [6] -0.036 | doramapimod -0.004 | ispinesib -0.402
active: [5] 0.67

CYB561A3 isoform 2 (UniProt Q8NBI2)
inactive: [1] -0.026 | filanesib -0.073 | zotarolimus 0.011 | idasanutlin -0.066 | alisertib 0.041 | [2] 0.023 | gefitinib -0.06 | [7] 0.088 | lapatinib -0.019 | pictilisib 0.263 | [3] 0 | crizotinib -0.05 | [5] -0.073 | duvelisib 0.021 | gandotinib -0.103 | tozasertib -0.126 | [6] -0.014 | doramapimod 0.021 | ispinesib -0.139

DAG1 (UniProt Q14118)
inactive: [1] 0.005 | filanesib 0.054 | zotarolimus -0.045 | idasanutlin -0.047 | alisertib -0.075 | [2] 0.105 | gefitinib 0.032 | [7] 0.082 | lapatinib -0.015 | pictilisib 0.115 | [3] 0.037 | crizotinib 0.119 | [4] 0.132 | [5] 0.032 | duvelisib 0.116 | gandotinib -0.006 | tozasertib -0.084 | [6] -0.032 | doramapimod -0.001 | ispinesib -0.001

FAM118B (UniProt Q9BPY3)
inactive: [1] 0.028 | filanesib -0.196 | zotarolimus 0.011 | idasanutlin -0.034 | alisertib -0.049 | [2] 0.017 | gefitinib 0.031 | [7] 0.129 | lapatinib 0.018 | pictilisib 0.099 | [3] 0.099 | crizotinib -0.169 | [4] -0.007 | [5] 0.107 | gandotinib -0.101 | tozasertib 0.019 | doramapimod -0.003 | ispinesib 0.046

DCAF10 (UniProt Q5QP82)
inactive: [1] -0.047 | filanesib 0.016 | zotarolimus -0.01 | idasanutlin 0.002 | alisertib 0.09 | [2] 0.076 | gefitinib -0.051 | [7] -0.067 | lapatinib -0.081 | pictilisib 0.032 | [3] 0.036 | crizotinib 0.007 | [4] 0.037 | [5] 0.017 | duvelisib -0.046 | gandotinib -0.15 | tozasertib 0.007 | [6] -0.098 | doramapimod 0.055 | ispinesib -0.059

EXOC1 (UniProt Q9NV70)
active: ispinesib -0.472
inactive: [1] -0.056 | filanesib 0.01 | zotarolimus 0.038 | idasanutlin -0.084 | alisertib 0.015 | [2] 0.131 | gefitinib -0.045 | [7] -0.129 | lapatinib -0.011 | pictilisib -0.021 | [3] -0.036 | crizotinib -0.336 | [4] -0.007 | [5] 0.174 | duvelisib -0.013 | gandotinib -0.179 | tozasertib -0.016 | [6] 0.067 | doramapimod 0.138

DHX16 (UniProt O60231)
inactive: [1] 0.008 | filanesib 0.096 | zotarolimus 0.023 | idasanutlin -0.03 | alisertib -0.079 | [2] 0.028 | gefitinib 0.043 | [7] 0.04 | lapatinib 0.02 | pictilisib -0.012 | [3] 0.023 | crizotinib -0.013 | [4] 0.182 | [5] -0.03 | duvelisib -0.013 | gandotinib -0.06 | tozasertib -0.02 | [6] 0.053 | doramapimod -0.018 | ispinesib -0.01

DDX27 (UniProt Q96GQ7)
inactive: [1] 0.091 | filanesib 0.278 | zotarolimus 0.071 | idasanutlin 0.246 | alisertib 0.415 | gefitinib 0.044 | [7] -0.138 | pictilisib 0.061 | [3] -0.039 | crizotinib -0.037 | [4] -0.064 | [5] 0.37 | duvelisib -0.145 | gandotinib 0.073 | tozasertib -0.12 | [6] 0.071 | doramapimod 0.135 | ispinesib 0.004

FAM122A (UniProt Q96E09)
inactive: [1] -0.05 | filanesib -0.004 | zotarolimus -0.038 | idasanutlin 0.017 | alisertib -0.068 | [2] -0.053 | gefitinib 0.019 | [7] 0.005 | lapatinib 0.018 | pictilisib 0.092 | [3] 0.077 | crizotinib -0.032 | [4] -0.267 | [5] -0.042 | duvelisib 0.059 | gandotinib -0.015 | tozasertib 0.038 | [6] -0.015 | doramapimod 0.014 | ispinesib 0

DNAH5 (UniProt Q8TE73)
Chain of UniProt Q8TE73 (Q8TE73 whole entry, looked up): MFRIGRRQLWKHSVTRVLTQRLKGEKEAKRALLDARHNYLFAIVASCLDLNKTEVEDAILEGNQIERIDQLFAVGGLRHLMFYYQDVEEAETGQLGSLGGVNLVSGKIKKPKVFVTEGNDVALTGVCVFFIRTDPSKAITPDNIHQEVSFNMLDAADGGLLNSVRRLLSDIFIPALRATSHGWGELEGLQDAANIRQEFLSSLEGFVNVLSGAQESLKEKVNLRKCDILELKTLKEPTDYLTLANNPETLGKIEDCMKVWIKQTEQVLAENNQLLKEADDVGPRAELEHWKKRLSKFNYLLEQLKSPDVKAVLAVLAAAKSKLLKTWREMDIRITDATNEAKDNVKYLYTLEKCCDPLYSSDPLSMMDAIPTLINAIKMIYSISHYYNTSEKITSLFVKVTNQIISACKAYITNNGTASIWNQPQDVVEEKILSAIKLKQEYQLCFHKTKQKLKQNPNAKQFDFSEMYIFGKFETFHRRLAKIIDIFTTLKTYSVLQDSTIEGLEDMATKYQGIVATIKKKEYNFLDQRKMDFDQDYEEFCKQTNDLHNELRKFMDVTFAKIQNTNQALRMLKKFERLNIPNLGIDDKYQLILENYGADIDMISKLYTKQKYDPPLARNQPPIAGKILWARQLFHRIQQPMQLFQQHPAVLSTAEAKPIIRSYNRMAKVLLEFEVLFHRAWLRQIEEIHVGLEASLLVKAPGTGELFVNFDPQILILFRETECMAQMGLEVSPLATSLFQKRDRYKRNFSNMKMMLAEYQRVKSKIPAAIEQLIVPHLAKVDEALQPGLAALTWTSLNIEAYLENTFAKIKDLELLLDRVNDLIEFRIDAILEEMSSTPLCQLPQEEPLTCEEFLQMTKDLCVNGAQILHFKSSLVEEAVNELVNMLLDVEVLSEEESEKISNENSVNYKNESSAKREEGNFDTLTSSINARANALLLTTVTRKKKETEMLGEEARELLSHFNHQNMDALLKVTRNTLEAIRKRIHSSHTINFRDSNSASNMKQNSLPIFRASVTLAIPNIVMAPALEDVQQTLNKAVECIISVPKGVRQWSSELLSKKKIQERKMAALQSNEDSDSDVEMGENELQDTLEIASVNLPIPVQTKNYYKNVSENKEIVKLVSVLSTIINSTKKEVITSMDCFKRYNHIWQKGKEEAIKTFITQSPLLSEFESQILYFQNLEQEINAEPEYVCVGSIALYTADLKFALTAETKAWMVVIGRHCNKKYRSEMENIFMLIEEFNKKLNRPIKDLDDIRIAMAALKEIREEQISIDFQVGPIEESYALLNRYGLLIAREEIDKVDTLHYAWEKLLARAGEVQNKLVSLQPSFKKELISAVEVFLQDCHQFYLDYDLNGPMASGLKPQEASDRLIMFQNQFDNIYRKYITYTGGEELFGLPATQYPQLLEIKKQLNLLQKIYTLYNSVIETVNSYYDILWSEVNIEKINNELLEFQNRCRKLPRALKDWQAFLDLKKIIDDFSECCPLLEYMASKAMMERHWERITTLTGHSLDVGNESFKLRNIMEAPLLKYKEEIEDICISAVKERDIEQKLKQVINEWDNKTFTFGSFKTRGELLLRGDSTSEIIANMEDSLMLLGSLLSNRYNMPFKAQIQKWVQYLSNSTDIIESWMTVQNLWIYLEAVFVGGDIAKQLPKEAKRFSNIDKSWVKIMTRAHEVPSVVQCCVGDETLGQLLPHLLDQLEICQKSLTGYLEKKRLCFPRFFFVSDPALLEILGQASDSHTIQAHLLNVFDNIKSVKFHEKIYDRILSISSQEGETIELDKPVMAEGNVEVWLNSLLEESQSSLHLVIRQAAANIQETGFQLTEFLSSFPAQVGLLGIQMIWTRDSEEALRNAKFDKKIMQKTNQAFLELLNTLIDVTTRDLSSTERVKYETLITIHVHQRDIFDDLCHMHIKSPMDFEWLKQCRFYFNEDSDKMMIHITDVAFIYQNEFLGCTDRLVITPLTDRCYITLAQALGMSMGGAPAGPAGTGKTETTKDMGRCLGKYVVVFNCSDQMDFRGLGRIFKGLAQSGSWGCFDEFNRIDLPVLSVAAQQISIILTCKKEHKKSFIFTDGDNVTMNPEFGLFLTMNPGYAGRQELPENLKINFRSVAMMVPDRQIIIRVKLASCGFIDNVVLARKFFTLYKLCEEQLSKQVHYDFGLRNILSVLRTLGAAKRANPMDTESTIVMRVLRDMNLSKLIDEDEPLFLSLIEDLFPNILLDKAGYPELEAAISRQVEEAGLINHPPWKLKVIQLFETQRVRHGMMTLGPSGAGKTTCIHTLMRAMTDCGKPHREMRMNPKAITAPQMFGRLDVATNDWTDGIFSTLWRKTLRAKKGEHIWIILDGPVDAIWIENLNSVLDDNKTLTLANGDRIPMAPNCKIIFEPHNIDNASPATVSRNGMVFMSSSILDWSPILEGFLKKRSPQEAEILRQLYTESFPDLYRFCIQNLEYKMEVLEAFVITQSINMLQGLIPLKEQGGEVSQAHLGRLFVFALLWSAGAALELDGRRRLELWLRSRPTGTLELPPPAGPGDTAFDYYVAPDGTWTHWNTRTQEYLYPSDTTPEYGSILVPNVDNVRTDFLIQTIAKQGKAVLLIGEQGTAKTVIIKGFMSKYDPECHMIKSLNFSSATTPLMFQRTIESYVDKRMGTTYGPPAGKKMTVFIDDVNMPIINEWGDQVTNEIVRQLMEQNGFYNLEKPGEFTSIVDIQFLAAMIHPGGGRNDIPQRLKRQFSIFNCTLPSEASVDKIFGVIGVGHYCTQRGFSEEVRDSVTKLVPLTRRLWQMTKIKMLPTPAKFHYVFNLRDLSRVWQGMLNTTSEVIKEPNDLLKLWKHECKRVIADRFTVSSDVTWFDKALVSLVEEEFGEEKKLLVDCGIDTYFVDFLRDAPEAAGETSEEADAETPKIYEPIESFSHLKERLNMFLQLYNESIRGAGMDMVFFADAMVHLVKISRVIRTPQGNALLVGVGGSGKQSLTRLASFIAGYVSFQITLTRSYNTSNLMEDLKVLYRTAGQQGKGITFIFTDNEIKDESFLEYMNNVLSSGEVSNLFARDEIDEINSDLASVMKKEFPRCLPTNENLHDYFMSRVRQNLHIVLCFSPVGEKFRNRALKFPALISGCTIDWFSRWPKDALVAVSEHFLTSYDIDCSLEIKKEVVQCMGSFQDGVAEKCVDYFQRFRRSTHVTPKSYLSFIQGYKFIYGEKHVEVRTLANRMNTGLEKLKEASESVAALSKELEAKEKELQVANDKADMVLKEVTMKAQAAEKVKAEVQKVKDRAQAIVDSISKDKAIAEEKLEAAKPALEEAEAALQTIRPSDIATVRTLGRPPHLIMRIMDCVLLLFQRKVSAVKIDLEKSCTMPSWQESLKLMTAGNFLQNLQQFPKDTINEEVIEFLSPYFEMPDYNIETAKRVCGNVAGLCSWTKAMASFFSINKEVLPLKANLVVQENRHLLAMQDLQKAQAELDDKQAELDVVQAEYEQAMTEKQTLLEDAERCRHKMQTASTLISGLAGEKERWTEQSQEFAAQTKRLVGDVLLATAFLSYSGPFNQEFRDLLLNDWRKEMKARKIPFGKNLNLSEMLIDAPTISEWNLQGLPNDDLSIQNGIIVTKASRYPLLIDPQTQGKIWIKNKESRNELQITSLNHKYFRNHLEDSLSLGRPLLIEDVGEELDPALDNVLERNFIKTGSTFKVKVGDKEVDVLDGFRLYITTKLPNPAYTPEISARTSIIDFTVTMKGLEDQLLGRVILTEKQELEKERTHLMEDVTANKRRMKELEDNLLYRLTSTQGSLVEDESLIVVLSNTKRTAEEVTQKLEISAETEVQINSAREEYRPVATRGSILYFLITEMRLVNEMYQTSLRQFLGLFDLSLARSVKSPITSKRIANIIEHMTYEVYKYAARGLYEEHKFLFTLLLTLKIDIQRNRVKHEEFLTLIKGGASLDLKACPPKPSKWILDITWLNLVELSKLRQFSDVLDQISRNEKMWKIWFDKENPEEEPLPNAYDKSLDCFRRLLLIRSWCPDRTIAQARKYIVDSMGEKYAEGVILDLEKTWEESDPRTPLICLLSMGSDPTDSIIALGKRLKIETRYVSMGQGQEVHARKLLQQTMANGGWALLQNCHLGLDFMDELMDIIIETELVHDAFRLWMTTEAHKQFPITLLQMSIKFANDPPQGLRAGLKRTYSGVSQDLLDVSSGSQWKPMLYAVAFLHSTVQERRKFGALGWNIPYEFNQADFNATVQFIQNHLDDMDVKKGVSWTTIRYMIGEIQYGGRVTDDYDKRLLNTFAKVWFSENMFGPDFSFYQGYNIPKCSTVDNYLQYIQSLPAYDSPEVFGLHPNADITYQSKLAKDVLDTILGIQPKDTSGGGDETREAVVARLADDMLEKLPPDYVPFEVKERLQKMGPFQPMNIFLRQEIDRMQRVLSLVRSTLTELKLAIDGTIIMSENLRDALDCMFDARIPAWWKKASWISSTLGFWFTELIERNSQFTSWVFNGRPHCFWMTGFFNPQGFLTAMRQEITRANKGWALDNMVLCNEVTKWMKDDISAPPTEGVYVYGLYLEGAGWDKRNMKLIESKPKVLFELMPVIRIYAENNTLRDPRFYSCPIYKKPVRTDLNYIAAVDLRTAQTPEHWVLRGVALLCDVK
active: lapatinib -0.484
inactive: [1] -0.147 | filanesib -0.061 | zotarolimus 0.024 | alisertib 0.011 | [2] -0.042 | gefitinib 0.046 | [7] 0.058 | pictilisib -0.001 | [3] 0.049 | crizotinib 0.145 | [4] -0.007 | [5] -0.076 | duvelisib 0.117 | gandotinib 0.013 | tozasertib 0.082 | [6] -0.052 | doramapimod -0.031 | ispinesib 0.057

FAM193B (UniProt Q96PV7)
inactive: [1] -0.179 | filanesib 0.379 | zotarolimus -0.077 | idasanutlin 0.311 | [2] 0.112 | lapatinib -0.066 | [3] -0.065 | crizotinib -0.081 | [4] -0.097 | [5] 0.348 | duvelisib -0.18 | tozasertib 0.062 | [6] -0.189 | doramapimod -0.046

EIF4E2 (UniProt O60573)
inactive: [1] -0.062 | filanesib -0.089 | zotarolimus 0.058 | idasanutlin 0.024 | alisertib 0.059 | [2] -0.043 | gefitinib 0.043 | [7] -0.251 | lapatinib 0.033 | [3] 0.151 | crizotinib -0.018 | [4] -0.027 | [5] 0.085 | duvelisib 0.037 | tozasertib 0.044 | [6] 0.07 | doramapimod -0.069 | ispinesib -0.087
